The supplement of paper PMC11732987, “Enantioselective OTUD7B fragment discovery through chemoproteomics screening and high-throughput optimisation” (Communications Chemistry, 2025)

Assays:
Assay in all cases: log2 ratio of Biotin-Ahx-Ub-VS probe labelling (fragment/DMSO); higher = less target engagement (more negative = stronger competition), active = hit call of the paper (q ≤ 0.05, log2 ratio ≤ -1)
Conditions in all cases: compound concentration: 200 uM; treatment time: 3 h
OTUD6B = target: T1, OTUD6B (UniProt Q8N6M0)
T1 sequence (whole entry): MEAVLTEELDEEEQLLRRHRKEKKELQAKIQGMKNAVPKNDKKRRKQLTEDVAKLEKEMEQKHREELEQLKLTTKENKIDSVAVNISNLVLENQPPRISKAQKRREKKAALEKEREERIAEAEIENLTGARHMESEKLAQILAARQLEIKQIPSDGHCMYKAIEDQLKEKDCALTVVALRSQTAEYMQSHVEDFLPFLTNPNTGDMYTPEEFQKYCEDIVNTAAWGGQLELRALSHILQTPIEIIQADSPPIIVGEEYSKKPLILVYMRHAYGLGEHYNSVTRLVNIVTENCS
Method in brief: (§1)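 Fragment (200 µM) or vehicle was incubated for 3 h with triplicate HEK293T lysate samples of 495 µg, which were then treated with Biotin-Ahx-Ub-VS at 0.5 µM final for 1 h. Labelled DUBs were enriched on NeutrAvidin, digested with LysC and trypsin, and analysed by diaPASEF LC-MS/MS. Values are average log2 fragment/vehicle ratios from an unpaired t-test on global-median-normalised Spectronaut label-free quantities, using proteins with ≥2 unique peptides.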

OTUD7B = target: T2, OTUD7B (UniProt Q6GQQ9)
T2 sequence (whole entry): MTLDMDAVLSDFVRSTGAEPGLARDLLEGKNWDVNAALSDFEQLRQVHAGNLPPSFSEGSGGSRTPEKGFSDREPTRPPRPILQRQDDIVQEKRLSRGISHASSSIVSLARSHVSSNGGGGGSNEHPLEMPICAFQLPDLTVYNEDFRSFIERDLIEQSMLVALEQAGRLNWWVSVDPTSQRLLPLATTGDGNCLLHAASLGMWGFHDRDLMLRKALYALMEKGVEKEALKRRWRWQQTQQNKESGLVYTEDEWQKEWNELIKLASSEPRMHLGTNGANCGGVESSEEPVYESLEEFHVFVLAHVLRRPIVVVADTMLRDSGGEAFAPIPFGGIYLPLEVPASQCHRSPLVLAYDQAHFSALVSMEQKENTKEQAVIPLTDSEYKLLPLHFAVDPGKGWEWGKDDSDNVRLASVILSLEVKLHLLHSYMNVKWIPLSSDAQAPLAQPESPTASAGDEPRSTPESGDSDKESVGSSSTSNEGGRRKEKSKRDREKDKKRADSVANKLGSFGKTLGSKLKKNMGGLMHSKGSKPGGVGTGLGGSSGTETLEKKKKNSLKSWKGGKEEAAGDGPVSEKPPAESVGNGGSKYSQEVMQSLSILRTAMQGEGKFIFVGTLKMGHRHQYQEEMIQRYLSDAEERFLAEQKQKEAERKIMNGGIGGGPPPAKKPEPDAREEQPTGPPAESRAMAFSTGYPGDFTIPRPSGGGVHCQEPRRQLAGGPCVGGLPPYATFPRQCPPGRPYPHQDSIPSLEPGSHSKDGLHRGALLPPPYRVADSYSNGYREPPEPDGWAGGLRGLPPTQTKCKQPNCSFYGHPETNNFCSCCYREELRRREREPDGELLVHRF
Method in brief: as §1

PRPF8 = PRPF8 (UniProt Q6P2Q9)
Method in brief: as §1

PSMD7 = target: T3, PSMD7 (UniProt P51665)
T3 sequence (whole entry): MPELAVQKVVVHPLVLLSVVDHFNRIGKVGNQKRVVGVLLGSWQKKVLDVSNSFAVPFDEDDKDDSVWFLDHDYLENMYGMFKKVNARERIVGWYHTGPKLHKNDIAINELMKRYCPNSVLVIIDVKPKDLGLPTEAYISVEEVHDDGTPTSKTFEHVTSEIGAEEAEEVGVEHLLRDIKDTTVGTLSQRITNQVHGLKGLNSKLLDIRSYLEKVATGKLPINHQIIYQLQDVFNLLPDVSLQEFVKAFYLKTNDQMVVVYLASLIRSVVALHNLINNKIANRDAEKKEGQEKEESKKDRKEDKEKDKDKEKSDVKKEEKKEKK
Method in brief: as §1

UCHL1 = UCHL1 (UniProt P09936)
Method in brief: as §1

UCHL3 = target: T4, UCHL3 (UniProt P15374)
T4 sequence (whole entry): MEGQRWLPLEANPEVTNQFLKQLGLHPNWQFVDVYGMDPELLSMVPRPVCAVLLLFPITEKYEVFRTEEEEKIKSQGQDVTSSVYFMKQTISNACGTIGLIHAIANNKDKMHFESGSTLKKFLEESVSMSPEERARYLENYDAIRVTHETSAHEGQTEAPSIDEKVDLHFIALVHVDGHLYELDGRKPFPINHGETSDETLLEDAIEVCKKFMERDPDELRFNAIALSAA
Method in brief: as §1

UCHL5 = target: T5, UCHL5 (UniProt Q9Y5K5)
T5 sequence (whole entry): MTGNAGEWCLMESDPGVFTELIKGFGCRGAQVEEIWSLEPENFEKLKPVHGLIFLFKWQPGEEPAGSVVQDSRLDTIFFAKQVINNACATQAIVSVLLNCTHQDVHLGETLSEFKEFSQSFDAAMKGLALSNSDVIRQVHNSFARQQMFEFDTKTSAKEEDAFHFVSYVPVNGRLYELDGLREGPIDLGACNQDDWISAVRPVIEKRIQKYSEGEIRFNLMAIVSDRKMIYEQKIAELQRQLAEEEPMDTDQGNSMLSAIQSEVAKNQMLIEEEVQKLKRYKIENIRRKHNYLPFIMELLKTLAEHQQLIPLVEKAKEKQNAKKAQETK
Method in brief: as §1

USP10 = USP10 (UniProt Q14694)
Method in brief: as §1

USP15 = target: T6, USP15 (UniProt Q9Y4E8)
T6 sequence (whole entry): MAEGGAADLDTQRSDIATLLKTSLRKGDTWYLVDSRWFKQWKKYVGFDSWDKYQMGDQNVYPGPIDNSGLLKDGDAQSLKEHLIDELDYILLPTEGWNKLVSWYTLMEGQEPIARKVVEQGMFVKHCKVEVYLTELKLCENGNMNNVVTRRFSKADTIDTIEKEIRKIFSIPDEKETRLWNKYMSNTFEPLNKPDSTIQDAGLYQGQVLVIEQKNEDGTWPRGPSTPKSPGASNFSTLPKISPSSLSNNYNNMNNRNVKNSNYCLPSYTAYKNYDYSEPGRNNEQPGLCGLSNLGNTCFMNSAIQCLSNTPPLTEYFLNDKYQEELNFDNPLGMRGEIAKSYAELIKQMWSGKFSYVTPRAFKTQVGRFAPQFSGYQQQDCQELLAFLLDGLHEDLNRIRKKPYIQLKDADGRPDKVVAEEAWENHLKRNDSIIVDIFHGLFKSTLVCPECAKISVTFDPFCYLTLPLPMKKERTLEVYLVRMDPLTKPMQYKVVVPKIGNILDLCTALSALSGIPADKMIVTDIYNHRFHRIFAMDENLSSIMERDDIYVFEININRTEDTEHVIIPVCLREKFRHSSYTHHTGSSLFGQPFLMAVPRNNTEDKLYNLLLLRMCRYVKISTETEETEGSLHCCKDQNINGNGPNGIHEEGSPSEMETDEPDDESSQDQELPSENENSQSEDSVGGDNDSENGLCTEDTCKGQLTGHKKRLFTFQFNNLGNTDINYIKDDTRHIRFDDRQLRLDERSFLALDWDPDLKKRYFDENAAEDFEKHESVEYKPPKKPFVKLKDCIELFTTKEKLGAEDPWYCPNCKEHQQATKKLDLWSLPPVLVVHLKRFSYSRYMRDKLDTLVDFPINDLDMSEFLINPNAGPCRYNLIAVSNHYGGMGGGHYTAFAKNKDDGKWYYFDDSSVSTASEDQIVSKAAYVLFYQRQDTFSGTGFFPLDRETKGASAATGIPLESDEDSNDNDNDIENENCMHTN
Method in brief: as §1

USP16 = USP16 (UniProt Q9Y5T5)
Method in brief: as §1

Measured: log2 ratio of Biotin-Ahx-Ub-VS probe labelling

Sequence of UCHL1 (P09936 whole entry, looked up): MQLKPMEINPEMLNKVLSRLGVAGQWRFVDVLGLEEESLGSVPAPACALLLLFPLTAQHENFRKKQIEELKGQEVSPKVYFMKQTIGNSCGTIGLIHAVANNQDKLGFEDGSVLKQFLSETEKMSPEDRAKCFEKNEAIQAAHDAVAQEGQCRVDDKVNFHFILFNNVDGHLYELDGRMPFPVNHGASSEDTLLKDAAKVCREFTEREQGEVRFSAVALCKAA
Sequence of USP16 (Q9Y5T5 whole entry, looked up): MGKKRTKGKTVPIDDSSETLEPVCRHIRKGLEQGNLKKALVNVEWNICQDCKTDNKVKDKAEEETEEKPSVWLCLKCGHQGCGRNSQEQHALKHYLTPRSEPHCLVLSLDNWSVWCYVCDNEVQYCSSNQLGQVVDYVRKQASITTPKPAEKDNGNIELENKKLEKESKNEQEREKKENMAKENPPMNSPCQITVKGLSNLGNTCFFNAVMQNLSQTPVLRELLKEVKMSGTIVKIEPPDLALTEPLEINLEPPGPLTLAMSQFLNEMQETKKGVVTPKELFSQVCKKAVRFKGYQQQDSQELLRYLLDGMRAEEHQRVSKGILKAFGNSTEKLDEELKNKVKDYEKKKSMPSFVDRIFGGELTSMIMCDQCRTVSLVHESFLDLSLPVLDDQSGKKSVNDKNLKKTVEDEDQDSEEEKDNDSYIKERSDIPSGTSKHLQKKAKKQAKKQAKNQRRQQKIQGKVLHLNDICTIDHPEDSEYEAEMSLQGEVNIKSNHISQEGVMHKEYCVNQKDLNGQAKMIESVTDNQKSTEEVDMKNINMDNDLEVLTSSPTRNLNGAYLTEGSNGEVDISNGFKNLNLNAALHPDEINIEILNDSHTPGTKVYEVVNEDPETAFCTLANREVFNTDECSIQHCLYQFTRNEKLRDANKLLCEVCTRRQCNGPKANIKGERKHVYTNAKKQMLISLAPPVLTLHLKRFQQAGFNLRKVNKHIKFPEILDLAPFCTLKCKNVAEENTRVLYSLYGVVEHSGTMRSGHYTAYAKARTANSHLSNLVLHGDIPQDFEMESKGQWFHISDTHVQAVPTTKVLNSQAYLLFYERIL
Sequence of USP10 (Q14694 whole entry): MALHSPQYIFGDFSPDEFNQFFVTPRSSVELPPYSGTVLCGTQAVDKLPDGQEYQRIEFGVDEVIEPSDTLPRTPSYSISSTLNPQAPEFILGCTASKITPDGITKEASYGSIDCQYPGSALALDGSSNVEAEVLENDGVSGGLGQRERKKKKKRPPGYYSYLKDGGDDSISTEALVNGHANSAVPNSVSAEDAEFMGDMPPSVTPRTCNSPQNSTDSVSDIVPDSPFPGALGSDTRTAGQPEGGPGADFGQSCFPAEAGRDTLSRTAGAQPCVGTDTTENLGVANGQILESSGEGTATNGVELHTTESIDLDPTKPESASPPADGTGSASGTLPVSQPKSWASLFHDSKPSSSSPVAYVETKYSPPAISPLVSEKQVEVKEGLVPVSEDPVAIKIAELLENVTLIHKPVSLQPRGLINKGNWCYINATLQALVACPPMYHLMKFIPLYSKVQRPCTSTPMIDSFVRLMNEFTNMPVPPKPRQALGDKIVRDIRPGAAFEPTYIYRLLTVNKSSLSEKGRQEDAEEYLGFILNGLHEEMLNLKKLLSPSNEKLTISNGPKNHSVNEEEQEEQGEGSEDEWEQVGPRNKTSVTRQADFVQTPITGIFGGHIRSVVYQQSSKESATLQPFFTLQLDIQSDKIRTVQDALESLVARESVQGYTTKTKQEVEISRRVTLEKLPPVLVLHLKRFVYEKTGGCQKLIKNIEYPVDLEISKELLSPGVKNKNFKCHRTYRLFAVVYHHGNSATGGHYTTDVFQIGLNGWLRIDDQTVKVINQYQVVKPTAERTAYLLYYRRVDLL

COc1ccc(Cl)cc1NC(=O)CCl
inactive: OTUD6B -0.594 | PRPF8 -0.0117 | PSMD7 -0.241 | UCHL3 -0.0348 | UCHL5 -0.501 | USP10 -0.263 | USP15 -0.674 | USP16 -0.286
active: OTUD7B -1.29 | UCHL1 -1.01
